Mtb FBA inh – inhibits M. tuberculosis FBA enzyme | purified M. tuberculosis FBA, fluorescence read-out | P9WQA3 | inhibition, % at 1 µM | actives 2.3% (n = 360,000); in the data active means inhibition above about 27%;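 further: 0% = vehicle and 100% = reference inhibitor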
Target sequence (P9WQA3 whole entry, looked up): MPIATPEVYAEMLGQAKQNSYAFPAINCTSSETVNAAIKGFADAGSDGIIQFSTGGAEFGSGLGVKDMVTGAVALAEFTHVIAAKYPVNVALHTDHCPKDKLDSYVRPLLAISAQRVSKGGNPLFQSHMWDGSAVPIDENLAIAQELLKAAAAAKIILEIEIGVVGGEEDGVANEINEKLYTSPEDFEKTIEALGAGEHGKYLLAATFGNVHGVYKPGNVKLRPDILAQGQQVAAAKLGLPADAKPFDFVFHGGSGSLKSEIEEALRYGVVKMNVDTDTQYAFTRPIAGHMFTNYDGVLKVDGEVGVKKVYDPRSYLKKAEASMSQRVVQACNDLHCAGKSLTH
MazEF act – activators of E. coli MazEF toxin-antitoxin RNase | FAM/BHQ RNA-DNA oligo cleavage fluorescence, 5 h | activation, % at 20 µM | AID 504720 | actives 0.32% (n = 350,000) | P0AE70; in the data active means activation above about 50%
Target sequence (P0AE70 whole entry, looked up): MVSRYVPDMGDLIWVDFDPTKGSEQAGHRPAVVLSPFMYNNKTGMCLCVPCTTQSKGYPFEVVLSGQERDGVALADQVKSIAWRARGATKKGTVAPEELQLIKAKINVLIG
Mtb betalactam – beta-lactam sensitization of Mtb H37Rv | actives 0.27% (n = 330,000) | inhibition, % at 25 µM | M. tuberculosis H37Rv growth with meropenem, percent inhibition | AID 434955; call rule not given here;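 further: growth measured after seven days incubation then overnight dye step; 0% = bacteria only wells and 100% = bacteria with antibiotic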
GDH-TPI inh – counter-screen for M. tuberculosis FBA inhibitors: GDH-TPI coupled enzymes; inhibition, % at 4.8 µM; AID 588335; GDH-TPI coupled enzyme counterscreen, NADH absorbance; actives 1.2% (n = 360,000);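 further: 0% = DMSO wells and 100% = wells lacking the enzyme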
CCHF vOTU inh – blocks the CCHF virus ovarian tumor domain protease | CCHFV vOTU protease, Pep-AMC fluorescence | inhibition, % at 11.5 µM | actives 0.55% (n = 370,000); further: 0% = vehicle wells with enzyme and 100% = no enzyme wells
* = called active by the depositor; ? = inconclusive; nt = not tested or not shown; + = active, no number. This is a sample that favours compounds with a hit; in the whole collection about 4% have one here. Unless noted, no stated cut-off is given here; in the data, active means inhibition above about 30%; inactive means the rest.

SMILES	Mtb FBA inh	MazEF act	Mtb betalactam	GDH-TPI inh	CCHF vOTU inh
COc1ccc2nc(SCC(C)=O)c(C#N)cc2c1	3	934*	-5	11	-2
O=C(N=Nc1c(O)[nH]c2ccccc12)Nc1ccccc1	2	-14	nt	31*	17
O=C(CC1SC(=O)NC1=O)Oc1ccc(/C=N/NC(=O)c2ccccc2O)cc1 (centres undefined)	3	4	nt	42*	3
CN(C)/C=C1\N=C(c2ccccc2)OC1=O	-3	10	0	35*	24
Cc1ccc(-c2cc(-c3nnc(SCC(=O)Nc4ccccc4-c4ccccc4)n3N)[nH]n2)cc1	nt	nt	nt	nt	7
CC(=O)Oc1cc2oc(=O)c3c(c2cc1Cl)CCC3	+	-6	-5	8	-340
N#CC(C#N)=C1C=CC=CN1/C(=C\c1ccco1)C(=O)c1ccc(Br)cc1	-1	3	-5	37*	3
O=C(Nc1cccc(C(=O)O)c1)/C(=C\C=C\c1ccccc1)NC(=O)c1ccccc1	-7	6	4	33*	13
Cc1cc(C)cc(C(=O)OCCCN(C)C2CN(Cc3cn(Cc4ccccc4C(F)(F)F)nn3)S(=O)(=O)C2)c1 (centres undefined)	nt	nt	nt	nt	17
COC(=O)c1c(N)n(-c2ccc(NC(C)=O)cc2)c2nc3ccccc3nc12	109*	11	-8	19	-101
C=CCOc1ccc(/C=N/NC(=O)CC(=O)NC2CCCCC2)cc1	-2	514*	4	2	-7
CCOc1ccc(-n2c(SCC(=O)Nc3ccc(S(=O)(=O)Nc4nccs4)cc3)nnc2-c2ccco2)cc1	nt	nt	nt	nt	11
CCOC(=O)[C@@]12CN(C(=O)OC(C)(C)C)CC=C1N(Cc1ccc(OC)cc1)C(=O)[C@H]2CC(=O)NCCCCc1ccccc1	nt	nt	nt	nt	17
CCN(CC)C(=O)c1cc2c(=O)n3ccccc3nc2s1	186*	10	-2	24	-171
COc1ccc(N2CCN(CCCNC(=O)CCc3cccc(Cl)c3)CC2)cc1	nt	nt	nt	nt	5
O=C(OCc1cn(Cc2ccc(F)c(F)c2)nn1)N1CCCC1	nt	nt	nt	nt	-4
CCOc1cc(/C=N/n2cnnc2)ccc1O	3	1	-6	34*	-1
CCCCC(=O)Nc1ccc(C(=O)Nc2ccc(OC)cc2[N+](=O)[O-])cc1	2	743*	0	14	-6
CCCCc1cc(=O)oc2cc(OCC(=O)N3CCC(C(=O)O)(c4ccccc4)CC3)ccc12	10	-23	1	13	-5
COc1ccc(CN(C(=O)CSc2nnc(-c3ccccc3C)o2)c2ccc(F)cc2)cc1	+	-3	54	-16	11
CCOC(=O)N1CCN(C(=O)C[C@H]2C[C@@]3(C(=O)OC)C(=C[C@H](COCc4ccccc4)O[C@@H]3C)N(Cc3ccc4c(c3)OCO4)C2=O)CC1	nt	nt	nt	nt	4
CC(C)c1cc(C(C)C)c(S(=O)(=O)N2CCC(C(=O)NCc3cccs3)CC2)c(C(C)C)c1	nt	nt	nt	nt	17
NC(=O)c1c(N)[nH]c(C(=O)c2ccccc2)c1-c1ccccc1	nt	nt	nt	nt	10
CCOc1ccc(-n2c([S-])c(C(=O)Nc3ccc(S(=O)(=O)N4CCOCC4)cc3)[n+]3cc(C(N)=O)ccc23)cc1	10	-20	-7	39*	-3
COc1ccccc1N1CCN(S(=O)(=O)c2ccc3c(c2)n(C)c(=O)c(=O)n3C)CC1	nt	nt	nt	nt	0
SMILES	Mtb FBA inh	MazEF act	Mtb betalactam	GDH-TPI inh	CCHF vOTU inh
CN(C(=O)CNC(=O)c1ccccc1OCC(=O)Nc1ccc(I)cc1)c1ccccc1	nt	nt	nt	nt	0
CCOC(=O)N1C(=O)C[C@](Sc2ccc(OC)cc2)(C(=O)N2CCOCC2)[C@H]1c1ccc(OC)cc1	nt	nt	nt	nt	-1
O=C1NCCc2c1[nH]c1ccccc21	27*	-1	-3	-4	-12
Cc1noc(NS(=O)(=O)c2ccc(NC(=O)c3cnc4scc(C)n4c3=O)cc2)c1C	-2	13	1	49*	4
COc1ccc(C(=O)/C(=C\c2ccco2)N2C=CC=CC2=C(C#N)C#N)cc1	-2	2	7	51*	nt
CN1C(=O)C2C(c3ccc(N(C)C)cc3)=NN(Cc3ccccc3)C2C1=O (centres undefined)	2	5	-5	44*	0
CN1CCN(NC(=O)c2cc(-c3ccccn3)nc3ccccc23)CC1	2	1	7	7	-1
COc1ccc(C=NNc2nc3c([nH]2)c(=O)n(C)c(=O)n3C)cc1	-1	4	nt	34*	7
COc1ccc2cc3cc(C(=O)N(C)C4CCCCC4)oc3nc2c1	24	5	61	39*	nt
Cc1c(OCC(=O)NC(Cc2ccc(Cl)cc2)C(=O)O)ccc2c1oc(=O)c1ccccc12 (centres undefined)	17	9	-4	16	-21
CCCc1c(-c2cccc(Br)c2)ncn1CCc1ccccc1OC	nt	nt	nt	nt	9
O=C(/C=C/c1ccc([N+](=O)[O-])cc1)Nc1cccc(S(=O)(=O)NC2=NCCCCC2)c1	3	11	4	41*	-3
O=C1NC(=O)C(=Cc2cn(CCOc3ccc4c(c3)OCO4)c3ccccc23)C(=O)N1	-4	528*	24	1	nt
COc1ccc2cc3cc(C(=O)NCCN4CCc5ccccc5C4)oc3nc2c1	188*	6	2	38*	nt
COc1cccc2[nH]c3ccccc3c(=O)c12	135*	6	0	1	nt
Cc1ccccc1C(=O)N=c1sccn1C	0	1	-6	-2	0
NCCN1CCN(S(=O)(=O)c2ccc3c(c2)CCN3C(=O)C2CCC2)CC1	nt	nt	nt	nt	3
COC(=O)c1nc(-c2ccccc2)oc1N(C)C	173*	2	-4	19	-63
CCOC(=O)Nc1ccc2c(c1)[C@@]1(CC(=O)N(CC(C)C)C1c1ccccc1)C(=O)N2C (some centres undefined)	nt	nt	nt	nt	1
O=C(Oc1cc2oc(=O)c3c(c2cc1Cl)CCCC3)c1cccs1	173*	-9	27	10	-286
N#Cc1nc(-c2ccc(Cl)cc2)oc1NCC1CCCO1 (centres undefined)	154*	-11	-4	1	-90
CC1C/C(=C/c2cccn2C)C(=O)/C(=C/c2cccn2C)C1 (centres undefined)	-10	+	17	12	-7
Cc1ccc(Cn2nnc3c2-c2ccccc2S(=O)(=O)N(C2CC2)C3)cc1	nt	nt	nt	nt	-3
CCC(C(=O)NCc1ccco1)N(C(=O)CNS(=O)(=O)c1ccccc1)c1ccc(F)cc1 (centres undefined)	0	11	5	-3	12
COCc1[nH]nc2c1C(c1ccc(C)cc1)N(Cc1ccccc1)C2=O (centres undefined)	nt	nt	nt	nt	7
SMILES	Mtb FBA inh	MazEF act	Mtb betalactam	GDH-TPI inh	CCHF vOTU inh
CCOc1ccc(-n2c(SCC(=O)c3ccc4ccccc4c3)nnc2-c2ccc(OC)cc2)cc1	nt	nt	nt	nt	2
Cc1ccc(C(=O)OCC(=O)Nc2c(C)nn(-c3ccccc3)c2C)c(O)c1	5	-1	nt	15	-2
COc1ccc(CNC(=O)Nc2ccc3c(c2)c(=O)n(C)n3Cc2cccc(C(F)(F)F)c2)cc1	128*	nt	nt	6	-83
CN(C)c1ccc(C(=O)Nc2ccc(S(=O)(=O)NC3=NCCCCC3)cc2)cc1	-1	4	2	33*	-1
O=C(NCc1ccccc1)OCCN1C(=O)CCC12CCCCC2	nt	nt	nt	nt	5
O=C(/C=C/c1ccco1)Nc1ccc(-c2nc3ccccc3[nH]2)cc1	5	-42	-5	9	2
